Assay results published in PubChem BioAssay (NCATS).
Inconclusive results are not listed. Where a call stands in place of a potency, no number is given. A number with no mark means an inactive call. Active and inactive are the calls of the source. Calls follow the shape of the dose curve; as a rule, active = well fitted curve in the direction sought with a large enough effect; inconclusive = small, poorly fitted or top-dose-only effect, or another doubt; inactive = no such curve, though single readings can be large; an effect the other way counts as inactive or inconclusive.

Legend:
[1] = target: Rap guanine nucleotide exchange factor 3 (Homo sapiens) (UniProt O95398); experiment: Confirmatory qHTS for antagonist of cAMP-regulated guanine nucleotide exchange factor 3 (EPAC1) (AID 1645880); conditions: EPAC1 Rap1B-BODIPY-GDP exchange, fluorescence; activity, negative = inhibition: at 115 µM (top of the series); also: nearly all actives have a fitted effect of over 55% in size; also: potency is read from the fitted curve at half-maximal effect
Method in brief: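 Nucleotide exchange uses 100 nM EPAC1, 250 nM RAP1B-BODIPY-GDP and 50 uM GDP, with compounds in a concentration-titration series. After 5 min at room temperature, fluorescence (480 nm ex/540 nm em) is read every 5 min for 30 min. Data are normalized to control ATA and DMSO.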

[2] = target: Rap guanine nucleotide exchange factor 3 (Homo sapiens) (UniProt O95398); experiment: Confirmatory qHTS for agonist of cAMP-regulated guanine nucleotide exchange factor 3 (EPAC1) (AID 1645881); conditions: EPAC1 Rap1B BODIPY-GDP exchange fluorescence; series mostly up to 154 µM; also: nearly all actives have a fitted effect of over 75% in size; also: potency is read from the fitted curve at half-maximal effect;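 as to activation: EPAC1 catalysed release of BODIPY-GDP from Rap1B seen as fluorescence loss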
[3] = target: Rap guanine nucleotide exchange factor 4 (Homo sapiens) (UniProt Q8WZA2); experiment: Confirmatory qHTS for agonist of cAMP-regulated guanine nucleotide exchange factor 4 (EPAC2) (AID 1645884); conditions: EPAC2 GEF activity, Rap1B-BODIPY-GDP fluorescence; series mostly up to 154 µM;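 also: nucleotide exchange releases bodipy-GDP from Rap1 and this lowers its fluorescence; nearly all actives have a fitted effect of over 65% in size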; also: potency is read from the fitted curve at half-maximal effect
[4] = target: Rap guanine nucleotide exchange factor 4 (Homo sapiens) (UniProt Q8WZA2); experiment: Confirmatory qHTS for antagonist of cAMP-regulated guanine nucleotide exchange factor 4 (EPAC2) (AID 1645885); conditions: EPAC2 Rap1B-BODIPY-GDP exchange fluorescence, biochemical; series mostly up to 12.7 µM; also: nearly all actives have a fitted effect of over 25% in size; also: potency is read from the fitted curve at half-maximal effect
[5] = target: Rap guanine nucleotide exchange factor 3 (Homo sapiens) (UniProt O95398); experiment: Counterscreen qHTS for antagonist of cAMP-regulated guanine nucleotide exchange factor 3 (EPAC1) (AID 1645888); conditions: Rap1B-BODIPY-GDP nucleotide exchange, fluorescence; series mostly up to 154 µM;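 also: fluorescence loss as bound BODIPY-GDP is released from Rap1B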
Method in brief: (§1)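 Measured: fluorescence of BODIPY-GDP bound to Rap1B, which falls as exchange proceeds. Conditions include 50 uM competing GDP, 5 and 30 min reads, and a later cAMP challenge for antagonist detection.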

[6] = target: Rap guanine nucleotide exchange factor 3 (Homo sapiens) (UniProt O95398); experiment: Counterscreen qHTS for agonist of cAMP-regulated guanine nucleotide exchange factor 3 (EPAC1) (AID 1645889); conditions: EPAC1 Rap1B-BODIPY-GDP exchange, fluorescence; series mostly up to 154 µM; also: nearly all actives have a fitted effect of over 40% in size; also: potency is read from the fitted curve at half-maximal effect
Method in brief: as §1

Rap guanine nucleotide exchange factor 3 (Homo sapiens), sequence (O95398 whole entry, looked up): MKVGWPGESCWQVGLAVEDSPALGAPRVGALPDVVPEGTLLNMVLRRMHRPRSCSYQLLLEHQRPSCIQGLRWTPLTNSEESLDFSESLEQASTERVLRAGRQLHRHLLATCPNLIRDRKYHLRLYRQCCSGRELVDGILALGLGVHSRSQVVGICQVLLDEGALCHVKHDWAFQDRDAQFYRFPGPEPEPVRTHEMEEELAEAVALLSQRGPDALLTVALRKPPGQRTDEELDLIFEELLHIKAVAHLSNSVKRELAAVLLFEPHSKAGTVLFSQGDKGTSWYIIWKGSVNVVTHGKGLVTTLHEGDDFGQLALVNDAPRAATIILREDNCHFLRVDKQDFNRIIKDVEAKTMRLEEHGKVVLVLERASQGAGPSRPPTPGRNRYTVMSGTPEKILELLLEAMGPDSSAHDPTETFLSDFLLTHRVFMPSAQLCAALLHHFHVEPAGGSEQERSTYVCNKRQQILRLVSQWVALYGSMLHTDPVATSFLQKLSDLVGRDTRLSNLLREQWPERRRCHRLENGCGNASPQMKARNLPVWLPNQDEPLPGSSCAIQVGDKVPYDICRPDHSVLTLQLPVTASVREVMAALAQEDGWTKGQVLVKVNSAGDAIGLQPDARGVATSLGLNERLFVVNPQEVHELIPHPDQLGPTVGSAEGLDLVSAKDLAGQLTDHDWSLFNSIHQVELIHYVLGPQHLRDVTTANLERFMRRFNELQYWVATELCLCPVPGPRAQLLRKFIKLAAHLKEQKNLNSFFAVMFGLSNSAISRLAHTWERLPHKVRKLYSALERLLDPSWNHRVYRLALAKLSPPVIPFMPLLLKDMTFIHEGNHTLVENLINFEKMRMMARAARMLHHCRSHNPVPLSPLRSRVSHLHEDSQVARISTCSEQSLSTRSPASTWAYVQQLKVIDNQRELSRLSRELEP
Rap guanine nucleotide exchange factor 4 (Homo sapiens), sequence (Q8WZA2 whole entry, looked up): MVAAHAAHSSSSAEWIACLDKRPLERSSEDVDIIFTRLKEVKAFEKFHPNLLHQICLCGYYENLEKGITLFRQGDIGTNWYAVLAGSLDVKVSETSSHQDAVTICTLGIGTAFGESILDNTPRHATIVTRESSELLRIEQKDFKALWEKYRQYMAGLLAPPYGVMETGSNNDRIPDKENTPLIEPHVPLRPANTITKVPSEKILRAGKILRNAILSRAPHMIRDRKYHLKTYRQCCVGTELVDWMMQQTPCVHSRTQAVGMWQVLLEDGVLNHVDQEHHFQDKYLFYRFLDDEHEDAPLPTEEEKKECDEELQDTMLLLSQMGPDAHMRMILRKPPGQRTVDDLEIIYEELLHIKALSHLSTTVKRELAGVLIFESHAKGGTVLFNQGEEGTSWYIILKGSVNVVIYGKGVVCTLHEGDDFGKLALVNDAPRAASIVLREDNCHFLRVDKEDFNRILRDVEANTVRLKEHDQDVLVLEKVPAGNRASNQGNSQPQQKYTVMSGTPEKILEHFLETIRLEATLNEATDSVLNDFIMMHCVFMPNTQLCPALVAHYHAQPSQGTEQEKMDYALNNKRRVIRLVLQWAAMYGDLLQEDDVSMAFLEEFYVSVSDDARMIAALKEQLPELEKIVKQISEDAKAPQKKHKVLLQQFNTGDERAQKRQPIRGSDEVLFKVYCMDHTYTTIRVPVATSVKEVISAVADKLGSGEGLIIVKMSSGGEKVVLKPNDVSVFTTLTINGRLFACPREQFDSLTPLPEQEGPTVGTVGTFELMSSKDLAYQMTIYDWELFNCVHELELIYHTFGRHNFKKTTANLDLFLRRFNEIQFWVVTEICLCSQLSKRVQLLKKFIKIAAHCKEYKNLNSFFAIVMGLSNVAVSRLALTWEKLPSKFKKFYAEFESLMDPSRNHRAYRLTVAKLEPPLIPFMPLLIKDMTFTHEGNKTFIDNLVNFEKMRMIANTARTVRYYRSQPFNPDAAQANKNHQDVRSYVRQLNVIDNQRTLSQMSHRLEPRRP

| SMILES | Potency [1] | Potency [2] | Potency [3] | Potency [4] | Potency [5] | Potency [6] | activation [3] | activity change, negative = inhibition [5] | activation [6] | outcome [4] |
| --- | --- | --- | --- | --- | --- | --- | --- | --- | --- | --- |
| CCN1C(=O)/C(=C/c2ccc(OCc3ccc(C(=O)O)cc3)c(Cl)c2)NC1=S | 42.6 µM (active) | inactive | inactive | inactive | inactive | inactive | – | – | – | – |
| CCc1ccccc1N(C)S(=O)(=O)c1ccc2[nH]cc(C(=O)N3CCc4ccccc43)c(=O)c2c1 | inactive | inactive | – | inactive | – | – | -2.56% [at 17.1 µM, percent relative to cAMP agonist control] | -6.13% [at 30.8 µM] | 15.8% [at 30.8 µM] | – |
| CCOC(=O)c1cc(-c2nnc(SCC(=O)Nc3ccc(F)cc3)o2)c(C)nc1C | inactive | inactive | inactive | inactive | inactive | inactive | – | – | – | – |
| Cc1cccc(NC(=O)C2CCCN(S(=O)(=O)c3ccc4c(c3)oc(=O)n4C)C2)c1 (stereo unspecified) | inactive | inactive | – | inactive | – | – | 3.99% [at 17.1 µM, percent relative to cAMP agonist control] | -11.5% [at 30.8 µM] | 7.38% [at 30.8 µM] | – |
| CC1CCc2c(sc3nc(SCC(=O)O)n(-c4ccccc4)c(=O)c23)C1 (stereo unspecified) | inactive | inactive | – | inactive | – | – | -2.98% [at 17.1 µM, percent relative to cAMP agonist control] | -13.5% [at 30.8 µM] | 5.5% [at 30.8 µM] | – |
| CCN(CC(=O)Nc1ccc(OC)cc1)C(=O)Cc1cccs1 | 67.5 µM (active) | inactive | inactive | inactive | inactive | inactive | – | – | – | – |
| CCOc1ccc2nc(S(=O)(=O)NC(=O)C3(C)CCN3C(=O)CCc3cccs3)sc2c1 (stereo unspecified) | inactive | inactive | – | inactive | – | – | 5.68% [at 17.1 µM, percent relative to cAMP agonist control] | -20.4% [at 30.8 µM] | 4.36% [at 30.8 µM] | – |
| N#Cc1c(Nc2ccccc2)sc(C(=O)c2ccccc2)c1N | inactive | inactive | – | inactive | – | – | 9.46% [at 17.1 µM, percent relative to cAMP agonist control] | 13.4% [at 30.8 µM] | 19.9% [at 30.8 µM] | – |
| COc1ccc(-c2nc(C)ncc2-c2ccccc2)c(O)c1 | inactive | inactive | – | inactive | – | – | -0.293% [at 17.1 µM, percent relative to cAMP agonist control] | -10.8% [at 30.8 µM] | -4.43% [at 30.8 µM] | – |
| COc1ccc(/C=N/Nc2ncnc3sc(C)c(C)c23)cc1 | inactive | inactive | inactive | inactive | inactive | inactive | – | – | – | – |
| Cn1c(C(O)c2ccc(Br)cc2)nc(Cl)c1Cl (stereo unspecified) | inactive | inactive | – | inactive | – | – | -7.53% [at 17.1 µM, percent relative to cAMP agonist control] | -0.272% [at 30.8 µM] | 8.17% [at 30.8 µM] | – |
| CCCc1nc2ccc(C(=O)OC)cn2c1Cc1ccccc1 | inactive | inactive | inactive | 33.8 µM (active) | inactive | inactive | – | – | – | – |
| O=C1NC(=S)S/C1=C\c1coc2ccc(O)cc2c1=O | 39.8 µM (active) | inactive | – | inactive | – | – | 11% [at 17.1 µM, percent relative to cAMP agonist control] | -13.4% [at 30.8 µM] | -0.252% [at 30.8 µM] | – |
| Cc1ccc(C(=O)N2CCN(c3ccccc3)CC2)cc1S(=O)(=O)N1CCOCC1 | inactive | inactive | inactive | inactive | inactive | inactive | – | – | – | – |
| CCN(CC(=O)Nc1ccccc1OC)C(=O)c1ccc(N(C)S(=O)(=O)c2ccc(C)cc2)cc1 | inactive | inactive | inactive | inactive | inactive | inactive | – | – | – | – |
| Cn1cc(C(=O)C(=O)N2CCCCC2)c2ccccc21 | inactive | inactive | inactive | inactive | inactive | inactive | – | – | – | – |
| COc1ccc(S(=O)(=O)N2CCCCC2)cc1C(C)C | inactive | inactive | inactive | 8.49 µM (active) | inactive | inactive | – | – | – | – |
| CCc1ccc(NC(=O)CSc2nc(-c3ccccc3)c(C#N)c(=O)[nH]2)cc1 | 75.7 µM (active) | inactive | inactive | – | inactive | inactive | – | – | – | inactive [at 12.7 µM] |
| COc1ccc(OC)c(NS(=O)(=O)c2cc3c4c(c2)CCN4C(=O)CC3)c1 | inactive | inactive | inactive | inactive | inactive | inactive | – | – | – | – |
| Cc1noc(C)c1S(=O)(=O)Nc1ccc2c(c1)C(=O)N([C@@H](C)CO)C[C@@H](C)[C@@H](CN(C)CC1CCCCC1)OCCCC[C@@H](C)O2 | inactive | inactive | inactive | inactive | inactive | inactive | – | – | – | – |
| CCOC(=O)C1=C(CC)OC(N)=C(C#N)C1c1ccc(OC)c(OC)c1OC (stereo unspecified) | inactive | inactive | – | inactive | – | – | -0.762% [at 17.1 µM, percent relative to cAMP agonist control] | -16.4% [at 30.8 µM] | 8.26% [at 30.8 µM] | – |

| SMILES | Potency [1] | Potency [2] | Potency [3] | Potency [4] | Potency [5] | Potency [6] | activation [3] | activity change, negative = inhibition [5] | activation [6] | outcome [4] |
| --- | --- | --- | --- | --- | --- | --- | --- | --- | --- | --- |
| COc1ccc(CCNC2CC(=O)N(CCc3ccc(OC)c(OC)c3)C2=O)cc1 (stereo unspecified) | inactive | inactive | – | inactive | – | – | 4.7% [at 17.1 µM, percent relative to cAMP agonist control] | -1.61% [at 30.8 µM] | 8.52% [at 30.8 µM] | – |
| O=C(c1ccco1)N(Cc1cccs1)c1ccc(F)cc1 | inactive | inactive | inactive | inactive | inactive | inactive | – | – | – | – |
| O=c1[nH][nH]c(-c2ccccc2O)c1C(C[N+](=O)[O-])c1ccc(Cl)cc1Cl (stereo unspecified) | inactive | inactive | inactive | inactive | inactive | inactive | – | – | – | – |
| COCCn1c(-c2ccc(Br)cc2)csc1=Nc1cccnc1 | inactive | inactive | inactive | inactive | inactive | inactive | – | – | – | – |
| COC(=O)CN1C(=S)N(c2ccc(OC)cc2)C(=O)/C1=C/c1ccc(N2CCOCC2)cc1 | inactive | 100 µM (active) | 100 µM (active) | 75.7 µM (active) | inactive | 28.2 µM (active) | – | – | – | – |
| Cc1ccc(OCC(=O)OC(C)CN(C)Cc2ccccc2)cc1 (stereo unspecified) | inactive | inactive | – | inactive | – | – | 4.43% [at 17.1 µM, percent relative to cAMP agonist control] | 8.78% [at 30.8 µM] | 10.6% [at 30.8 µM] | – |
| Cc1cc(-c2ccc(F)cc2)n2ncc(-c3ccccc3)c2n1 | inactive | inactive | inactive | inactive | inactive | inactive | – | – | – | – |
| COC(=O)c1ccc(CSc2ccc3nnc(-c4cccc(F)c4)n3n2)o1 | inactive | inactive | – | inactive | – | – | -3.47% [at 17.1 µM, percent relative to cAMP agonist control] | -19.6% [at 30.8 µM] | 0.6% [at 30.8 µM] | – |
| COc1ccc(C2CC(c3cccs3)=NN2C(=O)c2ccco2)cc1OC (stereo unspecified) | inactive | inactive | – | inactive | – | – | 4.11% [at 17.1 µM, percent relative to cAMP agonist control] | -16.2% [at 30.8 µM] | 31.8% [at 30.8 µM] | – |
| O=C(NC1CCC(O)CC1)c1ccc(S(=O)(=O)NCc2ccco2)cc1 (stereo unspecified) | inactive | inactive | inactive | inactive | inactive | inactive | – | – | – | – |
| CCN(CC)c1ccc2c(c1)OC(N)=C(C#N)C2c1cccnc1 (stereo unspecified) | inactive | 89.1 µM (active) | 100 µM (active) | 75.7 µM (active) | inactive | 35.5 µM (active) | – | – | – | – |
| Cc1ccc(OCCn2c(=O)n(C)c3ccccc32)cc1 | inactive | inactive | inactive | 67.5 µM (active) | inactive | inactive | – | – | – | – |
| CCOc1ccc(/C=C2\SC(=S)NC2=O)cc1OC | 15.1 µM (active) | inactive | inactive | inactive | inactive | inactive | – | – | – | – |
| N#C/C(=C\C1=C(N2CCOCC2)C(=C/c2cccc([N+](=O)[O-])c2)/CC1)C(=O)Nc1ccccc1F | 47.8 µM (active) | inactive | inactive | inactive | inactive | inactive | – | – | – | – |
| COc1ccccc1/C=C1\SC(=S)N(NS(=O)(=O)c2ccccc2)C1=O | 16.9 µM (active) | inactive | inactive | inactive | inactive | inactive | – | – | – | – |
| CCN(c1ccccc1)S(=O)(=O)c1ccc(C(=O)Nc2ccncc2)cc1 | inactive | inactive | – | inactive | – | – | -2.02% [at 17.1 µM, percent relative to cAMP agonist control] | -7.46% [at 30.8 µM] | 15% [at 30.8 µM] | – |
| CCC(COC)Oc1cc(NCc2ccccc2)c2ncn(C(C)C)c2c1 (stereo unspecified) | inactive | inactive | inactive | inactive | inactive | 7.94 µM (active) | – | – | – | – |
| CCOc1cnc(-c2c(-c3c(Cl)cccc3Cl)noc2C)o1 | inactive | inactive | – | inactive | – | – | 1.16% [at 17.1 µM, percent relative to cAMP agonist control] | -6.2% [at 30.8 µM] | 12% [at 30.8 µM] | – |
| O=C(N/N=C/c1ccc(-c2ccc(Cl)c(C(=O)O)c2)o1)c1cc2c(ccc3ccccc32)o1 | 12.6 µM (active) | inactive | – | inactive | – | – | 0.332% [at 17.1 µM, percent relative to cAMP agonist control] | -35.1% [at 30.8 µM] | 12% [at 30.8 µM] | – |
| COc1ccc(-c2cc(=O)oc3c(O)c(O)ccc23)cc1 | 8.49 µM (active) | inactive | inactive | inactive | inactive | inactive | – | – | – | – |
